DRD3 antagonist: D3 dopamine receptor (human) antagonism; D3R cells, DiscoveRx beta-arrestin luminescence, antagonist mode; stronger effect = lower value; max response, negative = inhibition, %; 360,000 tested, 2.5% active; in the data active = max response below about -50%; inconclusive = no clear call, values can overlap the other calls; also: % is scaled to controls: 0 for no effect and ±100 for the full control effect
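Cells plated overnight at 1500 cells/well, then exposed to library compounds with dopamine controls for 90 minutes at 37 degrees C. DiscoveRx reagent added for 30–60 minutes at room temperature; luminescence read, quantitative HTS format.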
pAkt inh: inhibitors of Akt phosphorylation; Neuro2A IGF-stimulated pAkt S473 HTRF, 20 min; stronger effect = lower value; activity change, % for hits at 50 µM; 360,000 tested, 0.32% active; AID 651550; in the data active = activity change below about -80%; inconclusive = mostly about -51% to -80%; also: % is scaled to controls: 0 for no effect and ±100 for the full control effect
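Single-point screen (50 µM final compound) in Neuro2A cells stimulated 20 min with 6 nM IGF at 37 deg C. After lysis, Ser473-phosphorylated Akt read by HTRF (ex 330 nm, em 615/665 nm) as the 665/615 ratio.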
LDHA inh: LDHA (human) enzyme inhibition; P00338; purified LDHA, NADH/diaphorase-resazurin fluorescence; stronger effect = lower value; activity change, % (values are at about 110 or 230 µM); 480,000 tested, 0.15% active; AID 1347041; in the data active = activity change below about -30%; inconclusive = mostly about -25% to -30%;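 also: plate controls were DMSO wells for no effect and wells without enzyme for full effect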
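Resorufin fluorescence (ex540/em590), read at 0 and 20 min after diaphorase/resazurin addition, reports the NADH left after a 5 min room-temperature reaction of 2 nM human LDH5 with 0.06 mM NADH and 0.2 mM pyruvate.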
RGS4 inhibitor: blocks human RGS4-accelerated GTP hydrolysis. P49798. Transcreener GDP fluorescence polarization, RGS4-accelerated GTP hydrolysis. Potency, µM (titrated, usually from 114 µM), for the others: top-dose activity change, negative = inhibition, hits mostly inhibitors. 390,000 tested, 0.039% active; active = well fitted inhibition curve with a large enough effect; inconclusive = small, poorly fitted or top-dose-only effect; inactive = no such curve, though single readings can be large or run the other way; also: potency is read from the fitted curve at half-maximal effect; % is scaled to controls: 0 for no effect and ±100 for the full control effect; nearly all actives have a fitted effect of over 75% in size
Target sequence (P49798 whole entry, looked up): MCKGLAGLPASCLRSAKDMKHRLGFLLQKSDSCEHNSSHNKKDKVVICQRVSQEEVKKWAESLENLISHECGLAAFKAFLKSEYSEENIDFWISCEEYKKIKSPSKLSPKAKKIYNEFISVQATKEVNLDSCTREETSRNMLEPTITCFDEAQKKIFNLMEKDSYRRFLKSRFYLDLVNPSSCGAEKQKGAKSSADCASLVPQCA
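MLSMR compounds (23 nl, pin-transferred) preincubated 10 min at room temperature with a 500nM (2x) first reagent, then RGS4 at 900nM (2x) plus Transcreener GDP mix added; fluorescence polarization (620/688 nm) read before and after 90 min at 30 °C.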
DRD3 agonist: D3 dopamine receptor (human) agonism. D3R DiscoveRx beta-arrestin cells, luminescence, 90 min. 410,000 tested, 0.58% active. max activation, %; in the data active = max activation above about 30%; also: 0% is about no effect
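Agonist-mode cell screen: cells plated at 1500/well and incubated overnight at 37 °C, then exposed to library compounds for 90 min at 37 °C. Detection reagent was added for 30–60 min at room temperature, and luminescence was read.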
PI4K2A block: inhibitors of human PI4K2A. Q9BTU6. purified PI4K2A, ADP-Glo luminescence, 1 h; stronger effect = lower value. activity change, negative = inhibition, % at 76.9 µM. 420,000 tested, 0.13% active. AID 1346378; in the data active = activity change below about -50%; inconclusive = mostly about -30% to -49%;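 also: -100% = wells without enzyme as full effect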
Target sequence (Q9BTU6 whole entry, looked up): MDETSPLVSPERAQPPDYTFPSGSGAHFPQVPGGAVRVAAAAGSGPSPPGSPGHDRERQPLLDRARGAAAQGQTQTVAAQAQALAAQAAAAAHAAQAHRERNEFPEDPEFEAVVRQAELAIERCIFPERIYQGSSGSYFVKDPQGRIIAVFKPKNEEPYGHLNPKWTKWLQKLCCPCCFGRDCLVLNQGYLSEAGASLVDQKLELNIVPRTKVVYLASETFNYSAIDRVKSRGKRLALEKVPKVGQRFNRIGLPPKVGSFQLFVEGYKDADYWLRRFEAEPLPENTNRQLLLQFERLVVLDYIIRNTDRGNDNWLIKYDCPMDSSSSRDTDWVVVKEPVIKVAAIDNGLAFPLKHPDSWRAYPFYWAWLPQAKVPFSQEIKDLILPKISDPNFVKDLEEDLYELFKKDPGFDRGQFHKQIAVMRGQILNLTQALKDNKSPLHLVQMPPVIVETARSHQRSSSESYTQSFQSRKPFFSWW
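In this quantitative HTS, ADP production by PI4K2A was quantified luminescently after 1 h at ambient temperature; 100 microM adenosine served as plate-quality control.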
Numbers without * were called inactive; i = inactive; ? = inconclusive; nt = no result given; [ ] = another dose, or the depositor's remark. In the library only some 2.8% were active in any assay of this set; here they are far more common.

SMILES | DRD3 antagonist | pAkt inh | LDHA inh | RGS4 inhibitor | DRD3 agonist | PI4K2A block
CC1(C)CC(CNCc2ccco2)CCO1 (stereo not drawn) | nt | nt | -13 | nt | nt | nt
C/C=C/c1ccc(OCCCCN(C)Cc2ccccc2)c(OC)c1 | -12 | i | -7 | -31% | -19 | -2
Clc1ccc2c3c([nH]c2c1Cl)CCC3 | nt | nt | 7 | nt | nt | nt
CN(C)c1ccc(N/C=C/C(=O)C(C)(C)C)cc1 | 13 | -114%* | 20 | ? | -1 | -3
CC1COCC(C)N1C(=O)c1cccnc1 (stereo not drawn) | -125* | i | 0 | nt | 1 | 0
CCCCNc1ncnc2oc(-c3ccco3)c(-c3ccco3)c12 | nt | nt | 10 | ? | nt | nt
C[C@H](CO)N1C[C@H](C)[C@@H](CN(C)C(=O)c2ccc(F)cc2)Oc2cc(Br)ccc2S1(=O)=O | -95* | i | 2 | nt | -4 | -4
Cc1ccc(CN2CCN(CC(=O)NCCCN3CCN(c4ccc(F)cc4)CC3)C2=O)cc1 | ? | i | -2 | -12% | -44 | 2
O=C(Nc1ccc2c(c1)OCO2)c1cnn2c(C(F)(F)F)cc(-c3ccc(F)cc3)nc12 | nt | nt | 13 | nt | nt | nt
O=C(CSc1nnc(Nc2ccccc2)s1)NCc1ccco1 | 15 | i | -4 | 10% | -1 | 1
C=CCNCCCCOc1ccc(C)cc1[N+](=O)[O-] | -82* | i | -19 | -31% | 1 | 13
CCCCN(CCCC)S(=O)(=O)c1ccc(C(=O)Nc2nnc(COC)o2)cc1 | -93* | i | -1 | -7% | -1 | 4
CCc1cc(=O)oc2cc(OC(C)=O)cc(OC(C)=O)c12 | -58* | i | 3 | -3% | 2 | -2
Cc1sc2ncnc(N3CCC(C(=O)NNC(=O)COc4ccc(Cl)cc4)CC3)c2c1C | 49 | i | -3 | 4% | 6 | -5
O=C(NCC1(c2ccccc2)CC1)c1nn(-c2ccccc2)c(=O)c2ccccc12 | nt | nt | 0 | nt | nt | nt
c1ccc(-n2nnnc2NCCc2c[nH]c3ccccc23)cc1 | -52* | i | -8 | 13% | -3 | 0
Cc1ccc(NC(=O)CSCc2nc(-c3ccccc3)oc2C)cc1 | nt | nt | 18 | nt | nt | nt
CCCCC[C@H]1CN(CCCC)C(=O)[C@@H]1CC(=O)NCc1ccccc1 | 0 | i | -1 | 13% | 34* | 1
CN(C)S(=O)(=O)c1ccc(Cl)c(C(=O)NC2CCN(Cc3ccccc3)C2)c1 (stereo not drawn) | -59* | i | -13 | 9% | -13 | 3
CCCS(=O)(=O)NCc1cccc(COC(C)(C)C)c1 | nt | nt | 1 | nt | nt | nt
Cc1cc(O)c2c(c1O)C(=O)[C@]13C(=C2O)C(=O)[C@@H]2[C@@H](O)[C@H]1[C@@H]1[C@H](O)[C@H]3C(=O)C3=C(O)c4c(O)cc(C)c(O)c4C(=O)[C@]312 | -18 | i | 11 | ? | -4 | -64*
O=C(c1cccnc1)N1C2CCC1CC(O)(c1ccc(F)cc1)C2 (stereo not drawn) | -57* | i | 1 | 2% | -28 | 1
C=CCc1ccccc1OCC(O)CNC(C)C (stereo not drawn) | -60* | nt | -17 | -3%[56.9 µM] | -58 | 4
COc1ccc(C(=O)c2sc3nc(C)cc(-c4cccs4)c3c2N)cc1OC | 11 | i | -4 | 5% | 52* | 5
Cc1ccc(S(=O)(=O)N2[C@@H](c3ccccc3)C(C(=O)O)=CC[C@H]2c2ccc(C(C)C)cc2)cc1 | ? | i | -2 | -9% | -22 | -4
SMILES | DRD3 antagonist | pAkt inh | LDHA inh | RGS4 inhibitor | DRD3 agonist | PI4K2A block
Cn1c(=O)c2c(-c3ccccc3)n(-c3cc([N+](=O)[O-])ccc3O)cc2n(C)c1=O | -51* | i | 9 | nt | -7 | 2
CC(=O)Nc1ccc(Nc2nc(C)nc3c2nnn3Cc2ccccc2Cl)cc1 | -74* | i | -8 | 10%[56.9 µM] | -20 | 3
Oc1ccc(N=Nc2ccccc2C(F)(F)F)c2cccnc12 | -124* | i | 2 | -10% | -17 | -2
CCOc1ccc(CNC(=O)c2ccc(-c3nc(CS(=O)(=O)c4ccccc4)c(C)o3)cc2)cc1 | nt | nt | -35* | -6% | -16 | -1
CCCNC(=O)c1cc(C2CCCCN2S(C)(=O)=O)on1 (stereo not drawn) | -91* | i | -5 | nt | -26 | -7
COC(=O)Oc1ccc2c(=O)c(Oc3ccc(-c4ccccc4)cc3)coc2c1 | nt | nt | 2 | nt | nt | nt
CCN1CCN(c2nc(Nc3ccccc3)nc(N)c2[N+](=O)[O-])CC1 | -12 | i | -8 | -18% | -1 | 8
CC(NC(=O)c1ccc(C(C)(C)C)cc1)C1CC1 (stereo not drawn) | nt | nt | 10 | nt | nt | nt
Cc1cc(C(=O)CSc2n[nH]c(C(C)C)n2)c(C)n1C | nt | nt | -8 | nt | nt | nt
CN(CCNC(=O)c1ccc(CS(=O)(=O)c2ccc(Br)cc2)o1)CCc1ccccc1 | -55* | i | -2 | -41% | -14 | 2
COc1cc(C2c3cc4c(cc3OC(NCCc3ccccc3)C2C)OCO4)cc(OC)c1OC (stereo not drawn) | -7 | i | -3 | -10% | -1 | -1
CC(C)(C)c1cc(=O)n2c(C#N)c(C#N)nc2[nH]1 | -27 | -89%* | -5 | 20% | -1 | -9
Cc1oc(-c2nc(C#N)c(NC(C)c3ccccc3)o2)cc1S(=O)(=O)N1CCOCC1 (stereo not drawn) | nt | nt | -6 | nt | nt | nt
O=S(=O)(CC(CN1CCOCC1)N1CCCCC1)c1ccc2ccccc2c1 (stereo not drawn) | nt | nt | -11 | nt | nt | nt
c1ccc(CCCCNCC2COc3ccccc3O2)cc1 (stereo not drawn) | -91* | i | -1 | -15% | -8 | 4
COC(=O)c1ccccc1NC(=O)CN1CCC(C(=O)c2ccc3c(c2)OCCO3)CC1 | 43 | i | -5 | 0% | 40* | -10
COc1cccc(C(C)(O)c2nc(-c3ccoc3)cs2)c1 (stereo not drawn) | -95* | i | -4 | nt | -9 | -3
CCCCCCCCCCCCN1[C@@H](CC(=O)OC)c2cc(F)ccc2S1(=O)=O | 30 | i | 1 | 5% | 9 | 0
O=C(NCCN1CCC(n2c(=O)[nH]c3ccccc32)CC1)N1c2ccccc2Sc2ccccc21 | -111* | i | 3 | nt | -13 | 1
Cc1cccc(CN2CCN(C(=O)c3ccccc3F)CC2)c1 | -78* | i | -15 | -6% | 0 | 4
CCN(CC)CCCNC(=O)C1c2ccccc2C(=O)N(CCOC)C1c1ccc(F)cc1 (stereo not drawn) | 4 | i | -7 | -4% | 3 | -6
COC(=O)[C@@H](NC(=O)c1ccc(OC2CCN(Cc3ccccn3)CC2)cc1)C(C)C | -25 | i | -5 | -3% | -3 | 0
COC(=O)c1cc(-c2ccc(C)cc2)nc2onc(-c3ccco3)c12 | nt | nt | 2 | nt | nt | nt
Cn1c(-c2ccc3ccccc3n2)nc2cnccc21 | -59* | i | -2 | -19% | 12 | -2
C=CCN(c1ccccc1)S(=O)(=O)c1cccc(C(=O)NCC(c2ccc(OC)cc2)N2CCCCC2)c1 (stereo not drawn) | ? | i | -2 | -29% | -28 | 0
Cc1c(C(=O)NCc2cccc(C(F)(F)F)c2)sc(=O)n1Cc1cccc(F)c1 | -52* | i | 1 | nt | -9 | 7
CC(C)CCNC(=O)Cn1c(=O)n(CCC(C)C)c(=O)c2sccc21 | nt | nt | -12 | nt | nt | nt
Cc1cc(S(=O)(=O)c2ccc([N+](=O)[O-])cn2)ccc1Br | -73* | i | -2 | -11% | -47 | 0
Cc1ccc(OCC(O)CN2CCN(Cc3ccc4c(c3)OCO4)CC2)c(C)c1 (stereo not drawn) | -60* | i | -17 | -6% | -11 | -2

From PubChem
